Laboratory results taken from article PMC7862700, “An all-to-all approach to the identification of sequence-specific readers for epigenetic DNA modifications on cytosine”.

Columns and labels:
Assay in all cases: DAPPL (digital affinity profiling via proximity ligation, sequencing); 10 mM Tris-HCl pH 7.5, 50 mM NaCl, 1 mM DTT, 4% glycerol, room temperature, 30 min; GST-TFs on glutathione beads, 16-mer random dsDNA library, 0.1% formaldehyde crosslink after washing; high values mean tight binding
Conditions in all cases: protein: recombinant; tags: N-terminal GST; dsDNA, one strand shown
ELF1 = ELF1 (Homo sapiens, UniProt P32519 1-619)
Summary of the method: (§1)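 GST fusions of human transcription factors were expressed in yeast and captured with glutathione beads. Once given DNA barcodes and pooled alongside a tag-only sample, they were incubated for 30 min at room temperature with 200 nmole of a random double-stranded 16-mer DNA library in Tris/NaCl/DTT/glycerol buffer, then washed, crosslinked (0.1% formaldehyde), proximity-ligated, PCR-amplified and sequenced on an Illumina NextSeq500. The binding signal of each hexamer is its read frequency for a factor divided by its frequency for the tag-only sample.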

ELK3 = molecular target: T1, ELK3 (Homo sapiens, UniProt P41970 1-407)
T1 sequence: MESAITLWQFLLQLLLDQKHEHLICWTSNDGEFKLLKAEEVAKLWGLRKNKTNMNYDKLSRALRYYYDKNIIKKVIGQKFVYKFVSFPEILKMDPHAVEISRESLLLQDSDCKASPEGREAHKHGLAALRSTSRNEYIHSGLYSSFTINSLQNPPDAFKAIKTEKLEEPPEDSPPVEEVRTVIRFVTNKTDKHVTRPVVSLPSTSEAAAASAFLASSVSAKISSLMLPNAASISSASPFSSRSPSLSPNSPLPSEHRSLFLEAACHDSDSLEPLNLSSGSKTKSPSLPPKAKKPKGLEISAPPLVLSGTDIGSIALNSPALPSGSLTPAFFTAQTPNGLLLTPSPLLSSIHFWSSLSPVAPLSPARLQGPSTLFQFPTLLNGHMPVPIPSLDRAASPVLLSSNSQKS
Summary of the method: as §1

FEV = molecular target: T2, FEV (Homo sapiens, UniProt Q99581 1-238)
T2 sequence: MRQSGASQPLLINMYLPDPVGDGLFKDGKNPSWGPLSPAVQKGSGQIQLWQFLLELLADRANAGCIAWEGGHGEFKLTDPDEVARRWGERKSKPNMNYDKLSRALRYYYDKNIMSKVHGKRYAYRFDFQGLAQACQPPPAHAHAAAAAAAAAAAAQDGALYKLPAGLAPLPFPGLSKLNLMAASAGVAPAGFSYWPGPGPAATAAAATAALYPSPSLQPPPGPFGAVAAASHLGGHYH
Summary of the method: as §1

ETV5 = ETV5 (Homo sapiens, UniProt P41161 1-510)
Summary of the method: as §1

ELF4 = ELF4 (Homo sapiens, UniProt Q99607 1-663)
Summary of the method: as §1

ELK4 = molecular target: T3, ELK4 (Homo sapiens, UniProt P28324-2 1-405)
T3 sequence: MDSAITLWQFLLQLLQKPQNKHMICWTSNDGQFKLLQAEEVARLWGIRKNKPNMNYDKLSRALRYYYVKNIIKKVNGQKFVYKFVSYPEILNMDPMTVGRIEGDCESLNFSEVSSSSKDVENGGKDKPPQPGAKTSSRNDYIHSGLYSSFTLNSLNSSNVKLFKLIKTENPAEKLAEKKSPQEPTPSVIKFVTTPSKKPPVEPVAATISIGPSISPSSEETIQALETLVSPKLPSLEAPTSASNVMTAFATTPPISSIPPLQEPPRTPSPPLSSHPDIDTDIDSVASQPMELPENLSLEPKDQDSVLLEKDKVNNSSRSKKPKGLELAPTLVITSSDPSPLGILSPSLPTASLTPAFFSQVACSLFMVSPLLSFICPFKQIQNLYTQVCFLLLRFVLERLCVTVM
Summary of the method: as §1

ETV3L = molecular target: T4, ETV3L (Homo sapiens, UniProt Q6ZN32 1-361)
T4 sequence: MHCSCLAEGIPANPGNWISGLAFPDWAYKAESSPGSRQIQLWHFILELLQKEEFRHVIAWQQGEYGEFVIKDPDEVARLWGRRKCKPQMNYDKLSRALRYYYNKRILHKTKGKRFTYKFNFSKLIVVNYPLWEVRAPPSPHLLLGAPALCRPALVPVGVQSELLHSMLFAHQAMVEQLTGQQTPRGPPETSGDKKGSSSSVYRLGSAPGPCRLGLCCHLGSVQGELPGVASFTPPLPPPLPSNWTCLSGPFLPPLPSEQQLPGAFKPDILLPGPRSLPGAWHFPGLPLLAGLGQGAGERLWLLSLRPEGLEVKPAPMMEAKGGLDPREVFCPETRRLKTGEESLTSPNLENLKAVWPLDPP
Summary of the method: as §1

ETS2 = molecular target: T5, ETS2 (Homo sapiens, UniProt P15036 1-469)
T5 sequence: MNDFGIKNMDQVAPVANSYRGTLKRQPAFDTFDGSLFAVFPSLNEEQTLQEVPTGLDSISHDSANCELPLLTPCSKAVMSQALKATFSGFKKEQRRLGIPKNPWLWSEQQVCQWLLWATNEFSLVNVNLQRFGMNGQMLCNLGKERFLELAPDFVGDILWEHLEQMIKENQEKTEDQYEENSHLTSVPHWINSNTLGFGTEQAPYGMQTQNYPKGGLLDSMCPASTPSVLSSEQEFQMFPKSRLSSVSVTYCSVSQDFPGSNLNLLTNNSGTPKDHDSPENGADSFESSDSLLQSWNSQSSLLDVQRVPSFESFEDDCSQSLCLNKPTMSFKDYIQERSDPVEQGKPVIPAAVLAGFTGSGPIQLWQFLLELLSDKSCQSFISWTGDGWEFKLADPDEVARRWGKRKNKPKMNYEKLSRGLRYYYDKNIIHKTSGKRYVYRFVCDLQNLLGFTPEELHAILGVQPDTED
Summary of the method: as §1

ETV6 = ETV6 (Homo sapiens, UniProt P41212 1-452)
Summary of the method: as §1

ELK1 = molecular target: T6, ELK1 (Homo sapiens, UniProt P19419 1-428)
T6 sequence: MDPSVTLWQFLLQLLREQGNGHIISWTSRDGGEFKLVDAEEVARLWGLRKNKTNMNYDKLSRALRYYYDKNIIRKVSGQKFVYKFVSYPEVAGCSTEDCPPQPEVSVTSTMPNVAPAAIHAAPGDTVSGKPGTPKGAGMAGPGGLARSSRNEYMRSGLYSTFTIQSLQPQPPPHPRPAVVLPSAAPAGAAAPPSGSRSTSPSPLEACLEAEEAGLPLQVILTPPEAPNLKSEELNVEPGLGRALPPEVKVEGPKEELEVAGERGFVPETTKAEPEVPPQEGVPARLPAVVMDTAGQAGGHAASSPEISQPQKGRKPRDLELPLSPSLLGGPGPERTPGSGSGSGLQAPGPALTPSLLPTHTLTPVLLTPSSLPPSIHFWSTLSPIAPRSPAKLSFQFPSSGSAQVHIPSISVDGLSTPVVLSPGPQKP
Summary of the method: as §1

GABPA = molecular target: T7, GABPA (Homo sapiens, UniProt Q06546 1-454)
T7 sequence: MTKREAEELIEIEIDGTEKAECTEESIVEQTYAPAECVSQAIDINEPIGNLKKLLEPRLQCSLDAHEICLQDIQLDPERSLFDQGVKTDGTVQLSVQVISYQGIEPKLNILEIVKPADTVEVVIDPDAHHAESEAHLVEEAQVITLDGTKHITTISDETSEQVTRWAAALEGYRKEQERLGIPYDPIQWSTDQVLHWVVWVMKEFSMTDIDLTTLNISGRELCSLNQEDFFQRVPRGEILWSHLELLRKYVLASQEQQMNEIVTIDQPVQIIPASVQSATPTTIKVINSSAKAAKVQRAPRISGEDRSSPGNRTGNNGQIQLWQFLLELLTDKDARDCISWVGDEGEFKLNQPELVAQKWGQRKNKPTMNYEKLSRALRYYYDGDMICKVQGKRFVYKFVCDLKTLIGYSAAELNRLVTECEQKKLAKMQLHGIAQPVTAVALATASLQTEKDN
Summary of the method: as §1

SPIB = SPIB (Homo sapiens, UniProt Q01892 1-262)
Summary of the method: as §1

ETV1 = ETV1 (Homo sapiens, UniProt P50549 1-477)
Summary of the method: as §1

ERF = molecular target: T8, ERF (Homo sapiens, UniProt P50548 1-548)
T8 sequence: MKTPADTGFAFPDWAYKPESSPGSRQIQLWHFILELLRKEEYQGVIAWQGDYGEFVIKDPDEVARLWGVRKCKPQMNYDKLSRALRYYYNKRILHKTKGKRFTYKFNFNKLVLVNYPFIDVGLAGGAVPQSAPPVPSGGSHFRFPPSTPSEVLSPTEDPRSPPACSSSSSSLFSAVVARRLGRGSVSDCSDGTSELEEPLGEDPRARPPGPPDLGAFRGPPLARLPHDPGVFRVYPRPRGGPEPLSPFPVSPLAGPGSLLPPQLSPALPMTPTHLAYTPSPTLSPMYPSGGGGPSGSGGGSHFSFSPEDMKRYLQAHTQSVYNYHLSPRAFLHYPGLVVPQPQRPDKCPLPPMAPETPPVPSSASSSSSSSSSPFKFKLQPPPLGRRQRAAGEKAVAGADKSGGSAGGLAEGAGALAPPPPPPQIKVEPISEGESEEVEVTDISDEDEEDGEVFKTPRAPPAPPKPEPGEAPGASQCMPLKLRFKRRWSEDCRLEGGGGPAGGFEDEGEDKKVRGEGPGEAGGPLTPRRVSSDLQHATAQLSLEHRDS
Summary of the method: as §1

ETV7 = molecular target: T9, ETV7 (Homo sapiens, UniProt Q9Y603 1-341)
T9 sequence: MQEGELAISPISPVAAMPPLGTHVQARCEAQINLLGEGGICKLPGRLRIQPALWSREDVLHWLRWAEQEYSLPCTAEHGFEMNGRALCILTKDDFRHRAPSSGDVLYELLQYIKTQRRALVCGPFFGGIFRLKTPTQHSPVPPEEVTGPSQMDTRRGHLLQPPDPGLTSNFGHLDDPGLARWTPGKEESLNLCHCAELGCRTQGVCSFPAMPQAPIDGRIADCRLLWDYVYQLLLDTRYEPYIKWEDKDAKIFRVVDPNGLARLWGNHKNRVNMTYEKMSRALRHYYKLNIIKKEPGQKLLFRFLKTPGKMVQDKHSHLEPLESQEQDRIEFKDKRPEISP
Summary of the method: as §1

Sequence of ELF1 (P32519 whole entry, the tested form may be a part): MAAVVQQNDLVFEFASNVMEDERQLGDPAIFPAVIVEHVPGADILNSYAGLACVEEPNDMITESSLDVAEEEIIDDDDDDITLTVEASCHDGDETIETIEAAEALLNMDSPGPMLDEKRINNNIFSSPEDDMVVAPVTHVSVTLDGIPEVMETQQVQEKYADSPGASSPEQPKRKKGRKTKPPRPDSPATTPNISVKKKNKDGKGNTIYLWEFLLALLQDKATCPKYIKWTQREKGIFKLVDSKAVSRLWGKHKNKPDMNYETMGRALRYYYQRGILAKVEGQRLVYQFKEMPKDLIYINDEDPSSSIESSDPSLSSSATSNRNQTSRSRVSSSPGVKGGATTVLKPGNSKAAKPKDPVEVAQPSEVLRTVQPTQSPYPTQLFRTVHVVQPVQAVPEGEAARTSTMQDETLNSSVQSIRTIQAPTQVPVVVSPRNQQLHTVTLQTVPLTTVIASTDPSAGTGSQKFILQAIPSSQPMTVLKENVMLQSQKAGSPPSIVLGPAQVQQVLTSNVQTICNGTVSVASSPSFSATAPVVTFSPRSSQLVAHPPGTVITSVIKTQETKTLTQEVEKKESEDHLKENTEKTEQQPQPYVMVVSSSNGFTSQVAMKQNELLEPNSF
Sequence of ETV5 (P41161 whole entry): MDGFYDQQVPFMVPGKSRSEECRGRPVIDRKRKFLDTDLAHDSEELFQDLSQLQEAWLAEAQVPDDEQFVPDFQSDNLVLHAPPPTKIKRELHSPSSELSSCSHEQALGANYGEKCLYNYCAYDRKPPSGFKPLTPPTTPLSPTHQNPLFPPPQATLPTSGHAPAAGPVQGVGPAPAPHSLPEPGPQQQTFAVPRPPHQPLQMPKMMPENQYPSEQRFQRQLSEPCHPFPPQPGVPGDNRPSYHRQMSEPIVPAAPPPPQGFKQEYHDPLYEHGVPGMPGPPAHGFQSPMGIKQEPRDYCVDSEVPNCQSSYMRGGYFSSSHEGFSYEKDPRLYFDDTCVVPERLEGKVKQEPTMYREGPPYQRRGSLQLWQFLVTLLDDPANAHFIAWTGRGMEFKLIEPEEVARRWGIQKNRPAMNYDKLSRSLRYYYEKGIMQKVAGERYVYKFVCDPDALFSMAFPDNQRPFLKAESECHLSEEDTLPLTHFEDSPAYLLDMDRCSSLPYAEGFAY
Sequence of ELF4 (Q99607 whole entry): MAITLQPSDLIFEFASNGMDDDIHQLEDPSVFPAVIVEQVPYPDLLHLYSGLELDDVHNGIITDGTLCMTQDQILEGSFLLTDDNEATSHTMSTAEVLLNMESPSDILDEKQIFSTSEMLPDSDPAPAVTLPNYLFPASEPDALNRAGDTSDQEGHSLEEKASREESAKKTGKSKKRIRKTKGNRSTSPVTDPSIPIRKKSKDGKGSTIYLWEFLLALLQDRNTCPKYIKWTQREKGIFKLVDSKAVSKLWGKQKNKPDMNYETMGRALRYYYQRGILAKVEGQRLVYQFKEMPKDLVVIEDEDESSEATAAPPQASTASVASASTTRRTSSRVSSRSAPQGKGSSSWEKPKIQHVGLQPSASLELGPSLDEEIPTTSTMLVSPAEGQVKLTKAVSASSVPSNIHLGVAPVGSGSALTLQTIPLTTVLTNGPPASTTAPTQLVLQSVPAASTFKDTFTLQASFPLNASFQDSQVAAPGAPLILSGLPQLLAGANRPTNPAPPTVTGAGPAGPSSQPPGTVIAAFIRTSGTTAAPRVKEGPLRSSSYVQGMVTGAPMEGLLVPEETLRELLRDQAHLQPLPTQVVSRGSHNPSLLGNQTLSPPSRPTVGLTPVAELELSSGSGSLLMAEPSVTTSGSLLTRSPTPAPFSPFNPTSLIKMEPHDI
Sequence of ETV1 (P50549 whole entry): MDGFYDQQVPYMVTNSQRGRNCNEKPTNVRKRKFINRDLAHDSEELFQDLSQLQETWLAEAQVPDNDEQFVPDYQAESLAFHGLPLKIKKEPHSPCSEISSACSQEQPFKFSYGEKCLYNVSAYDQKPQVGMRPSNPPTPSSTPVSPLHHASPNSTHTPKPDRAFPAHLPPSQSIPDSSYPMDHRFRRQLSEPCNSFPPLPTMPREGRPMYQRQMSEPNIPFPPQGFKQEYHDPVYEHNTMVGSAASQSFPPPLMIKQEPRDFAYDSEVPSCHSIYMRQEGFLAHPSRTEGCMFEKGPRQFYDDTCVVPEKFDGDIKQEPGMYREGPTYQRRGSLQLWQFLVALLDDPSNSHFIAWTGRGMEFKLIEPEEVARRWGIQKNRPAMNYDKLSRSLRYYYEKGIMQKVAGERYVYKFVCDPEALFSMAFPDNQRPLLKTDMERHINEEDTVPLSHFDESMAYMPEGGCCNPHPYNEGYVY
Sequence of ETV6 (P41212 whole entry): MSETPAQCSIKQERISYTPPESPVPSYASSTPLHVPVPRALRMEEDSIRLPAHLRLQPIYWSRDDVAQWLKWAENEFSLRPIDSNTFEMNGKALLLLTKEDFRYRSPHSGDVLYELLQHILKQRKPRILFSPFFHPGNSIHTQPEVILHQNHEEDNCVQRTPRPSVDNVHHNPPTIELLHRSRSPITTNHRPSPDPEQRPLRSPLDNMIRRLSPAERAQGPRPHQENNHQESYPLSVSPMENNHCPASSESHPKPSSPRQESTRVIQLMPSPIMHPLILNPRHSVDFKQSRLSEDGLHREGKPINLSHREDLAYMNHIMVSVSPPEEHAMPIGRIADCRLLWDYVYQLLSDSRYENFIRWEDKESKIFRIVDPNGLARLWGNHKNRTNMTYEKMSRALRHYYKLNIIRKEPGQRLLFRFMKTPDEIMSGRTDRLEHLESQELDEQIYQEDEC
Sequence of SPIB (Q01892 whole entry): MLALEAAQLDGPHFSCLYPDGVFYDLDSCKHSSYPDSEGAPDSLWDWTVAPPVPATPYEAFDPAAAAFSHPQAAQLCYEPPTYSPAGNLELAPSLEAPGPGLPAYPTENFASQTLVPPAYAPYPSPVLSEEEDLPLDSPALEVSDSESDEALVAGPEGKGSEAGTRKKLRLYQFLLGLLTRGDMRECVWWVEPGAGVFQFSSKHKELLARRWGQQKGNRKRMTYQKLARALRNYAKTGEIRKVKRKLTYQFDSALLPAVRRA

Row | Sequence | binding signal (ELF1) | binding signal (ELK3) | binding signal (FEV) | binding signal (ETV5) | binding signal (ELF4) | binding signal (ELK4) | binding signal (ETV3L) | binding signal (ETS2) | binding signal (ETV6) | binding signal (ELK1) | binding signal (GABPA) | binding signal (SPIB) | binding signal (ETV1) | binding signal (ERF) | binding signal (ETV7)
1 | TGGGCA | 1.06 fold enrichment (6-mer frequency, TF over GST control) | 1.19 fold enrichment (6-mer frequency, TF over GST control) | 1.01 fold enrichment (6-mer frequency, TF over GST control) | 1.04 fold enrichment (6-mer frequency, TF over GST control) | 1.04 fold enrichment (6-mer frequency, TF over GST control) | 1.06 fold enrichment (6-mer frequency, TF over GST control) | 1.04 fold enrichment (6-mer frequency, TF over GST control) | 1.04 fold enrichment (6-mer frequency, TF over GST control) | 1.02 fold enrichment (6-mer frequency, TF over GST control) |  |  |  |  |  | 
2 | CAGCCT | 1.06 fold enrichment (6-mer frequency, TF over GST control) |  | 1.02 fold enrichment (6-mer frequency, TF over GST control) | 1.04 fold enrichment (6-mer frequency, TF over GST control) | 1.12 fold enrichment (6-mer frequency, TF over GST control) | 1.01 fold enrichment (6-mer frequency, TF over GST control) | 1.02 fold enrichment (6-mer frequency, TF over GST control) |  |  | 1.11 fold enrichment (6-mer frequency, TF over GST control) | 1.09 fold enrichment (6-mer frequency, TF over GST control) | 1.09 fold enrichment (6-mer frequency, TF over GST control) | 1.02 fold enrichment (6-mer frequency, TF over GST control) | 1.1 fold enrichment (6-mer frequency, TF over GST control) | 1.13 fold enrichment (6-mer frequency, TF over GST control)
